Screens deposited in PubChem BioAssay by several laboratories.
A selection: hits, their analogues and other compounds. The true share with any hit is near 2.4%.
TMEM16A act: activators or potentiators of mouse TMEM16A chloride channel; Q8BHY3; B-score at 10 µM; AID 623877; hit rate 0.3% among 340,000; HEK293 TMEM16A/YFP-H148Q/I152L, iodide quench fluorescence; stronger effect = lower value;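 active means fluorescence-ratio B-score plate-corrected deviation score at least 3 library SD below zero, with starting fluorescence score within 5 deviations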;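 further: channel opened by trigger with iodide after compound preincubation; score built on the fluorescence ratio of max minus min over baseline; more negative score means more quench and so TMEM16A activation or potentiation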
Cardiac RTF inh: cardiac RTF calcium desensitization. P19429+P45379. IANBD-labeled cardiac RTF, Ca2+ fluorescence. inhibition, % at 7.15 µM. hit rate 0.12% among 340,000. AID 493244;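 active means inhibition above the mean inhibition of all tested compounds plus 3 SD, cut at about 17% in these data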;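 further: assay run at fixed EC70 calcium of 1.6 mM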
CRFBP-R2 block: CRF-BP/CRF-R2 complex antagonism; HEK293 CRF-R2/CRF-BP, CRF-induced calcium fluorescence; inhibition, % at 11.8 µM; hit rate 0.59% among 350,000; AID 588475;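 active means inhibition of the ligand-induced calcium signal above about 50% at the single tested concentration, limit read from the data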
cardiac RTF act: increases calcium sensitivity of human cardiac regulated thin filaments; P19429+P45379; IANBD-labeled TnC RTF fluorescence at EC20 calcium; 0% EC20 calcium, 100% full calcium; activation, % at 7.2 µM; hit rate 0.24% among 340,000; AID 493008;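 active means activation above the mean over all tested compounds plus 3 SD, cut at about 30% in these data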;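 further: rise in fluorescence read as greater calcium sensitivity of cardiac thin filaments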
CRFR2-BP ag: CRF-BP/CRF-R2 complex agonism; activation, % at 13.2 µM; HEK293 CRF-R2/CRF-BP, calcium dye fluorescence (FLIPR); percent of saturating CRF peptide response; AID 588473; hit rate 0.46% among 350,000;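 active means activation of at least 50%, plus an integration ratio under a set limit after plate pattern correction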;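 further: plate controls were neutral control wells without compound for no effect and CRF at EC100 for full effect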
ANO1 block: inhibitors of mouse TMEM16A calcium-activated chloride channel; Q8BHY3; HEK293 TMEM16A/YFP iodide influx fluorescence, ionomycin; normalized B-score (activity score, 25-100; higher = stronger inhibition) at 10 µM; hit rate 1.2% among 310,000;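 active means ratio plate-corrected score three or more library SD toward inhibition, starting fluorescence score within five deviations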;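 further: score derived from kinetic fluorescence span divided by baseline fluorescence per well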
Numbers without * were called inactive; i = inactive; x = not tested or not shown; ! = a repeat was not active.

SMILES	TMEM16A act	Cardiac RTF inh	CRFBP-R2 block	cardiac RTF act	CRFR2-BP ag	ANO1 block
COc1ccc(CN(C)C(=O)CNC(=O)Cc2cccc3ccccc23)c(OC)c1OC	i	-4	-10	-3	1	i
C[C@]12CCC(O)CC1CCC1C2CC[C@]2(C)C(c3cc(C(F)(F)F)n[nH]3)CCC12 (some centres not stated)	i	0	-93	-6	54*	i
COCCn1c(C(C)C)nc2sc3ccccc3c(=O)c2c1=O	i	-13	5	-1	0	i
O=C(CSc1nnnn1-c1ccccc1)NCCCN1CCCC1=O	i	4	57*	-3	3	x
O=c1[nH]c(C(F)(F)C(F)(F)C(F)(F)F)no1	i	-5	7	-2	1	x
O=c1c2ccccc2nc2n1C(CBr)CN2 (configuration not stated)	i	-5	65*	6	-1	i
CCOC(=O)CC(=O)CSc1nc2sc(C)cc2c(=O)n1Cc1ccco1	i	-1	29	-11	0	i
CCCCCCCCCCOC(=O)Cn1c(COc2ccc(OC)cc2)[n+](C)c2ccccc21	i	-7	-15	0	8	25*!
Cc1cc(O)c(C(C)C)cc1N=Cc1ccccc1[N+](=O)[O-]	i	3	-4	-4	1	x
Cc1ccc(S(=O)(=O)NCc2c(Cl)cccc2Oc2ccccc2)cc1	i	-1	16	2	2	100*
COC(=O)c1c(NC(=O)C2CC=CCC2C(=O)O)sc2c1CCCCC2 (configuration not stated)	i	1	-4	-2	1	i
O=C(CSc1ccccc1)NN1C(=O)c2ccccc2C1=O	i	-6	122*	-5	-2	i
CCOC(=O)C(Cc1ccccc1)NC(=O)CCc1nnc2ccc(N3CCCC3)nn12 (configuration not stated)	i	-3	58*	3	0	i
Cc1ccc(Cc2nnc(SCC(=O)Nc3ccccc3Cl)[nH]c2=O)cc1	i	-8	9	-4	2	i
COC(CNC(=O)c1ccc(N2CCCC2=O)cc1)OC	i	-4	17	6	1	i
CCOc1ccc(/C=N/NC(=O)c2ccc(F)cc2)cc1CN1CC2CC(C1)c1cccc(=O)n1C2 (configuration not stated)	i	1	6	-2	-3	x
CC(C)(C)C(=O)Nc1cc(NC(=O)C(C)(C)C)cc(C(=O)Nc2c[nH]c(=O)[nH]c2=O)c1	i	x	2	x	0	i
CC(=O)Nc1cccc(C(=O)/C=C/c2ccc(N(C)C)cc2)c1	i	-81	-219	73*	196*	i
O=C(C[C@H]1C/C=C\CC[C@H](Cc2ccc(F)cc2)C(=O)OC[C@@H](Cc2c[nH]c3ccccc23)NC1=O)NCCO	i	-3	1	-1	1	x
COc1ccc(C(C(=O)NCC2CCCO2)N(C(=O)Cn2nnc3ccccc32)c2ccccc2C(C)=O)cc1OC (configuration not stated)	i	-10	-9	-5	-1	i
CN(C)CC(CCC(CN(C)C)C(=O)c1ccccc1)C(=O)c1ccccc1 (configuration not stated)	-9.5*	-1	-10	1	11	x
Cc1cc(C(=O)NNC(=O)C(CCC(N)=O)NS(=O)(=O)c2ccc(Cl)cc2)c(C)o1 (configuration not stated)	i	1	67*	1	0	x
COc1ccc(CNC(=O)CCc2nnc3ccc(NCCCN4CCCC4=O)nn23)cc1	i	-3	0	5	0	i
Cc1ccccc1N/N=C/c1sc(=O)n(Cc2cccc(C(=O)O)c2)c1Cl	i	0	29	-5	-3	25*
COc1ccc(NC(=S)NNC(=S)Nc2cccc(C(F)(F)F)c2)cc1	-6.7*	6	-15	2	-1	i
SMILES	TMEM16A act	Cardiac RTF inh	CRFBP-R2 block	cardiac RTF act	CRFR2-BP ag	ANO1 block
CCOC(=O)N1CCN(CC(O)COc2ccccc2C(C)C)CC1 (configuration not stated)	i	-1	19	-5	-1	i
CC(C)CC(NC(=O)c1ccccc1)C(=O)N/N=C/c1ccco1 (configuration not stated)	i	-3	-128	1	178*	i
CCCc1nnc(NC(=O)Cn2c(=O)oc3cc(Br)ccc32)s1	i	-7	-61	4	79*	i
CC1CCCN(CCCNC(=O)CN2C(=O)CSc3ccc(S(=O)(=O)N4CCOCC4)cc32)C1 (configuration not stated)	i	-3	89*	-1	2	i
CCOC(=O)c1c(N2C(=O)Nc3ccccc3N2O)n[nH]c1-c1cccc(Cl)c1	i	-1	68*	-1	0	i
CCOC(=O)CSc1nnc(CNC(=O)c2cccc(C)c2)n1C	i	1	-3	1	-1	i
Cc1nc(N2CCN(C(=O)COc3ccccc3)CC2)c2c(C)c(C)sc2n1	i	4	-4	-8	-2	100*
COc1ccc(NC(=O)C(Sc2ccccc2)c2ccccc2)c(OC)c1 (configuration not stated)	i	0	51*	2	2	i
c1ccc2c(c1)OCC(CNCC1COc3ccccc3O1)O2 (configuration not stated)	i	0	17	12	0	i
O=C(Nc1cccc(S(=O)(=O)N2CCCCC2)c1)c1ccc(S(=O)(=O)C(F)F)cc1	i	-4	54*	0	2	i
CC(C)(C)NC(=O)C(c1ccccn1)N(C(=O)C1CSC(=O)C1)c1cccc(F)c1 (configuration not stated)	i	-9	70*	6	-1	i
CCOc1ccc(NS(=O)(=O)c2ccc(C(=O)NCC(c3cccs3)N3CCOCC3)cc2)cc1 (configuration not stated)	i	-10	-33	-7	61*	i
O=c1cc(OCc2ccccc2)cc[nH]1	i	-2	2	-3	0	x
COc1ccc(C(=O)c2c(NC(C)=O)sc3c2CCN(C(=O)OC(C)(C)C)C3)cc1	i	x	18	x	-3	i
Cc1ccc(C(=O)NN(CCC(=O)NC(C)(C)C)C2=NS(=O)(=O)c3ccccc32)cc1	i	-4	14	14	-2	i
Nc1ncnc2c1ncn2[C@@H]1O[C@H](CO)C[C@@H]1O	x	x	x	x	x	i
Cc1ccnc(NC(=O)CCC(=O)N(CC(=O)NC2CCCCC2)Cc2cccs2)c1	i	11	-20	-7	0	i
